Reference: PubChem BioAssay (NCI)
Compounds without any hit were thinned out: in the full panel of roughly 79,000, 15% have a hit. Values without a mark were called inactive. The source made the active and inactive calls. Cut-off read from the data, not from the text of the source: active = growth inhibition above about 70%; inactive = the rest.

What was measured:
[1] = NCI Yeast Anticancer Drug Screen. Data for the rad50 strain (AID 155);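 note: 0% = growth of vehicle-only cultures of the same strain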; settings: S. cerevisiae rad50 strain growth inhibition; at 50.0 µM; stronger effect = higher value
In short: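 Readout: growth inhibition relative to vehicle-treated cultures. Compound exposure was carried out in a genetically defined yeast strain deficient in DNA damage repair.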

[2] = NCI Yeast Anticancer Drug Screen. Data for the mec2-1 strain (AID 157); settings: S. cerevisiae mec2-1 strain, at 50.0 µM, stronger effect = higher value
In short: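 Each compound was tested on mec2-1 yeast, a strain altered in DNA damage repair or cell cycle control. Growth inhibition is reported relative to vehicle.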

[3] = NCI Yeast Anticancer Drug Screen. Data for the sgs1 mgt1 strain (AID 161);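 note: 0% = growth of cultures given vehicle only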; settings: S. cerevisiae sgs1 mgt1 strain, at 50.0 µM, stronger effect = higher value
In short: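 Inhibition of yeast growth, normalised to vehicle-treated controls, is reported for a strain bearing genetic alterations in DNA damage repair.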

[4] = NCI Yeast Anticancer Drug Screen. Data for the cln2 rad14 strain (AID 165);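 note: 0% = growth equal to vehicle treated cultures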; settings: S. cerevisiae cln2 rad14 strain, at 50.0 µM, stronger effect = higher value
In short: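 Test compounds were added to cln2 rad14 yeast cultures; inhibition of growth was then determined by comparison with vehicle treatment.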

[5] = NCI Yeast Anticancer Drug Screen. Data for the bub3 strain (AID 167); settings: S. cerevisiae bub3 mutant strain, at 50.0 µM, stronger effect = higher value
In short: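 Readout: yeast growth inhibition, expressed relative to vehicle-only wells. The test organism is a mutant strain from a panel with lesions in DNA repair or checkpoint genes.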

[6] = NCI Yeast Anticancer Drug Screen. Data for the mlh1 rad18 strain (AID 175); settings: S. cerevisiae mlh1 rad18 strain growth inhibition; at 50.0 µM; stronger effect = higher value
In short: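 Inhibition values reflect reduced growth of mutant yeast versus vehicle-treated controls following compound exposure; the mutations affect DNA damage repair.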

Row | SMILES | growth inhibition [1] | growth inhibition [2] | growth inhibition [3] | growth inhibition [4] | growth inhibition [5] | growth inhibition [6]
1 | CCOC(=O)C(=O)C1CC(c2ccccc2)=NNC1=O (stereo unspecified) | 23% | 26.5% | 12.9% | 23.1% | 31.1% | 26.2%
2 | COc1cc(/C=C/C(=O)N[C@@H]2C(=O)N3[C@@H]2SC(C)(C)[C@@H]3C(=O)O)cc(OC)c1OC | -5.6% | -18.4% | -34.8% | 10.1% | -7% | -43.9%
3 | C[N+](C)(C)C1CC([N+](C)(C)C)C2c3ccccc3C21 (stereo unspecified) | -15.2% | 23.1% | 1.95% | -9.05% | -3.35% | 3.9%
4 | O=C1NC(CN2CCCC(O)C2)C(=O)NC1CN1CCCC(O)C1 (stereo unspecified) | 2% | 9.35% | 13.3% | -22.8% | -4.45% | 7.6%
5 | CN(C)c1nc2ccc(Cl)cc2c(=O)[nH]1 | 6.25% | 4.55% | -14% | 3.55% | -17.9% | 3.9%
6 | O=C(O)CNc1cc(-c2ccccc2)nc(NCC(=O)O)n1 | -53.7% | -12.3% | 4.45% | 17.8% | -29.1% | 25.4%
7 | O=C1CN(C=C2C(=O)NC(=O)NC2=O)C(=S)N1 | -53.8% | -23.7% | -43% | -36.7% | -22.3% | -71.2%
8 | NCCCNCCCCNCCCNCc1c2ccccc2c(CNCCCNCCCCNCCCN)c2ccccc12 | 90.7% (active) | 93.1% (active) | 93.2% (active) | 91.9% (active) | 91.8% (active) | 90.8% (active)
9 | COc1cc(C(=O)NC2CCc3cc(OC)c(OC)c(OC)c3-c3ccc(OC)c(=O)cc32)cc(OC)c1OC (stereo unspecified) | 26.4% | -9.65% | 3% | 12.2% | 0.05% | 5.35%
10 | O=C(Nc1cc(C(F)(F)F)ccc1Cl)c1ccc(Cl)cc1Cl | 8.2% | 11.2% | 1.7% | -0.75% | 9.9% | 13.7%
11 | COc1ccc(CN2CCCN(Cc3ccc(OC)cc3OC)C2c2ccc(N(C)C)cc2)c(OC)c1 | 39.9% | 14.5% | 21.1% | 3.6% | 15.7% | 12.1%
12 | N#Cc1c(=O)[nH]c(=O)n2c1[nH]c1ccccc12 | 14.7% | 19.3% | 11.9% | -32.4% | 12.1% | 8.15%
13 | CCOc1c(C(=O)O)cnc2ccccc12 | -6.2% | 19.5% | -6.2% | -38.9% | -19.6% | -0.75%
14 | CCCCCCCCC(Br)C(Br)CCCCCCCC(=O)NCCCOC (stereo unspecified) | -2.45% | -13.5% | 1.95% | -33.1% | 1.95% | 18.3%
15 | O=[N+]([O-])c1ccc2c(c1)Sc1ccccc1N2 | -16.8% | -14.4% | -26.7% | -21.8% | -25.2% | -22.6%
16 | CCCCC1CCCCC1=O (stereo unspecified) | 16.4% | -15.2% | 3.1% | 12.5% | -0.45% | 5.1%
17 | CC(C)CC(C#N)C(=O)O (stereo unspecified) | -1.45% | -1.95% | -5.15% | 5.45% | -4.35% | 2.1%
18 | O=P(O)(O)OC1C(OP(=O)(O)O)C(OP(=O)(O)O)C(OP(=O)(O)O)C(OP(=O)(O)O)C1OP(=O)(O)O.[Zn+2] (stereo unspecified) | -24.7% | -4.8% | -16.6% | 9.6% | -23% | -6.2%
19 | O=C(c1ccccc1)c1nc2c(Cl)ccc(Cl)c2cc1C(Br)Br | 37.1% | 20.8% | 44% | 45.2% | 38.1% | 44.1%
20 | O=C(/C=N/O)Nc1ccccc1I | 3.95% | -9.95% | 20.4% | 16.6% | 18.1% | -3.5%
21 | CSc1nc(-c2ccc(Cl)cc2)c(C#N)c(=O)n1C1OC(COC(C)=O)C(OC(C)=O)C(OC(C)=O)C1OC(C)=O (stereo unspecified) | -0.55% | -5.75% | 16.6% | 21.2% | -36% | 23.2%

Row | SMILES | growth inhibition [1] | growth inhibition [2] | growth inhibition [3] | growth inhibition [4] | growth inhibition [5] | growth inhibition [6]
22 | CN(C)c1ccc(/C=C\C(O)c2ccccc2)cc1 (stereo unspecified) | 22.7% | 11.3% | 32.2% | 7.6% | 2.55% | 42%
23 | CCCCCN(C=O)c1ccccc1 | -4.25% | -13.7% | -19.9% | -13.6% | -7.4% | -2.5%
24 | CCCCSc1n[nH]c(C2CCC(=O)N2Cc2ccccc2)n1 (stereo unspecified) | -14.8% | -19.1% | -0.8% | -12.9% | -3.5% | -6%
25 | COc1cc(C(=O)O)c(Cc2ccccc2)c(OC)c1O | 9.8% | 5.95% | 1.05% | 5.6% | 9.05% | -3.2%
26 | CC(=O)NCCc1ccc(OCc2ccccc2)cc1 | -7.15% | 2.25% | 3.7% | -51.5% | -19.4% | -1.45%
27 | CCCCCOC(=O)CC(c1ccccc1)N1CCCCC1 (stereo unspecified) | 32.5% | -6.65% | 19.1% | -23% | 23.3% | 6.4%
28 | NC(=S)c1ccc[n+]([O-])c1 | 15.6% | 10.1% | 20.2% | -13.7% | 6.9% | 6.85%
29 | Cc1cc(N)c(C)c2ccncc12 | -11.4% | 0% | -11.5% | -15.2% | 24.2% | 2.75%
30 | CC(C)COC(=O)N1N=NC2C3OC(CC3=O)C21 (stereo unspecified) | -4.7% | -17.1% | -8.1% | 8.8% | -13.2% | -15.7%
31 | CCOc1nc(=O)n(CC(=O)c2ccc(Cl)s2)cc1F | 4.55% | 17.4% | -0.8% | -7.8% | 21.6% | 19.6%
32 | CCOC(=O)c1c(Nc2ccccc2O)oc2ccccc12 | -0.4% | 3.1% | 6.95% | 17.6% | 6.45% | 11.9%
33 | COc1cc(OC)c2c(c1)OC(c1ccccc1)CC2=O (stereo unspecified) | -3.3% | 3.05% | -18.2% | 2.25% | 13.8% | 11.8%
34 | CCC(CC)(Cc1ccccc1)C(=O)O | 9.65% | -17.7% | 12.7% | 1.65% | 11.7% | 36.4%
35 | O=C1C=C/C(=N\N=C(c2ccccc2)c2ccccc2)O1 | -38.1% | -67.8% | -49.6% | 7.45% | -42.7% | -28.2%
36 | c1ccc(-c2cnc(-c3ccccc3)cn2)cc1 | 1.3% | 10.6% | -6.15% | 41.6% | 6.75% | -15.4%
37 | COc1ccc(CCN=C2CCC(C(=O)NCCc3ccc(OC)c(OC)c3)N2)cc1OC (stereo unspecified) | -12.9% | -18.9% | 2.6% | -1.3% | -20.5% | -4.25%
38 | Cc1c(Cl)cccc1NC(=O)Sc1ccc(C(C)(C)C)cc1 | 21.1% | 11.4% | 12.5% | 19.1% | 11.4% | 15.5%
39 | CCN(C(=S)Nc1cccc2ccccc12)c1ccccc1 | -4.05% | -11.3% | 11.7% | 2.4% | -3.65% | -7.9%
40 | CCCn1cc2c(=O)[nH]c(SC)nc2n1 | -4.95% | -20.8% | -1.35% | -13.1% | -12.7% | 10.8%
41 | ClNc1nc(NCl)nc(NCl)n1 | -17.7% | -25.8% | -5.1% | 2% | -9.8% | -19.1%
